Experimental data from PubChem BioAssay AID624305 (National Center for Advancing Translational Sciences (NCATS), 2012).
Results filed as inconclusive are left out. Where a call stands in place of a potency, no number is given. Values without a mark were called inactive. Calls of active or inactive are those of the source. Calls follow the shape of the dose curve; as a rule, active = well fitted activation curve with a large enough effect; inconclusive = small, poorly fitted or top-dose-only effect; inactive = no such curve, though single readings can be large or run the other way.

Assay: qHTS assay for re-activators of p53 using a Luc reporter: Hit Validation; also: nearly all actives have a fitted effect of over 75% in size
Details: p53-responsive luciferase reporter cells, luminescence, H1299 line expressing heat-sensitive Ala138Val p53; series mostly up to 46.1 µM
Method in brief: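 H1299 (p53-null) cells stably carrying p53-A138V and a BP100-luciferase reporter, 1000 cells/well, treated 24 h at 37 deg C. Compounds at several concentrations, 1:5 dilution; nocodazole control; luminescence read after 10 min with detection reagent.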
Potency is read from the fitted curve at half-maximal effect.

SMILES	Potency	activation
CCc1ccc2[nH]c(=O)c(CN(CCN(CC)CC)C(=O)NC3CCCCC3)cc2c1	inactive	–
CCc1ccc(OCC(=O)NC(NC(=S)Nc2ccccc2C)C(Cl)(Cl)Cl)cc1 (stereo not drawn)	inactive	–
CCCN1CCC(NC(=O)Cc2ccc(C)cc2)CC1	inactive	–
COc1ccccc1OCCn1nnc2ccccc21	inactive	–
O=C(/C=C/c1cnc2ccccc2n1)NC12CC3CC(CC(C3)C1)C2	9.2 µM (active)	–
Fc1ccccc1OCCSc1nnnn1-c1ccccc1	0.82 µM (active)	–
O=C(Nc1ccc2c(c1)CCC2)c1ccccc1F	0.366 µM (active)	–
Cc1ccc(/C=N/NC(=O)c2cccs2)s1	5.8 µM (active)	–
O=C(CN1C(=O)COc2ccccc21)Nc1ccc(F)cc1	inactive	–
CN(C)c1ccc(/C=N/N=C/c2ccccc2O)cc1	0.461 µM (active)	–
CCN1CCN(/C=N/c2nc3c(s2)CCCC3)CC1	inactive	–
CCOc1ccc(-c2nnc(SCC(=O)N3CCNC3=O)o2)cc1	2.06 µM (active)	–
c1ccc(-c2cn3c(n2)SCC3)cc1	9.2 µM (active)	–
CCN(CC)C(=O)CSc1ncnc2c(-c3cccs3)nsc12	inactive	–
Cc1ccc(OCC(=O)Nc2ccc(Cl)cc2)c([N+](=O)[O-])n1	16.4 µM (active)	–
COC(=O)c1sccc1N/N=C/c1cccc(OC)c1O	0.146 µM (active)	–
COc1cc(CN2CCCCC2C(=O)Nc2ccc(Oc3ccccc3)nc2)ccc1O (stereo not drawn)	inactive	–
O=C(CC1NC2CCCCC2NC1=O)Nc1ccc2c(c1)OCO2 (stereo not drawn)	inactive	–
CCn1c(=N)n(CCOc2ccc(OC)cc2)c2ccccc21	inactive	–

SMILES	Potency	activation
O=C(CNc1ccccc1)N/N=C/c1c[nH]c2ccccc12	inactive	–
c1ccc2oc(C3=NNC(=NC4CC4)SC3)cc2c1	0.366 µM (active)	–
Cc1ccc(C2C(C#N)=C(N)Oc3cc4c(cc32)OCO4)cc1 (stereo not drawn)	inactive	–
COc1cccc(/C=N/Nc2ccc([N+](=O)[O-])cn2)c1O	9.2 µM (active)	–
Cc1c(C(=O)N(C)c2ccccc2Cl)cnn1-c1ccccc1	inactive	–
COc1cccc(C2(c3cccc(OC)c3)CC2C(=O)Nc2cccc3ccccc23)c1 (stereo not drawn)	inactive	–
Cc1ccc(S(=O)(=O)c2cn(CC(=O)Nc3ccccc3)c3ccc(F)cc3c2=O)cc1	inactive	–
CC1(C)NC(=O)N(CC(=O)N2CCN(S(=O)(=O)c3ccccc3C(F)(F)F)CC2)C1=O	inactive	–
Fc1cccc2sc(Nc3nnc(-c4ccco4)o3)nc12	11.6 µM (active)	–
Cc1cccc(NC(=O)Nc2ccc(C)cc2Br)c1	16.4 µM (active)	–
CCC(=O)c1ccc(OC(=O)Cc2ccc(OC)cc2)cc1	inactive	–
CCOC(=O)CC(=O)Nc1ccc(C(=O)OCC)cc1	inactive	–
CC(C)c1ccc(OCC(=O)NC(C)c2ccccc2)cc1 (stereo not drawn)	inactive	–
COCCn1c(C)cc(C(=O)COc2ccc(N(C)S(=O)(=O)c3ccc(C)cc3)cc2)c1C	inactive	–
COc1nnc(-c2ccc(C)c(S(=O)(=O)N(C)C)c2)c2ccccc12	inactive	–
O=C(NNC(=O)c1cc(-c2ccccc2)nn1-c1ccccc1)c1ccccc1	–	1.05% [at 9.22 µM]
COc1cccc(NC(=O)CSC2=C(C#N)C(c3ccco3)C3=C(CCCC3=O)N2)c1 (stereo not drawn)	inactive	–
c1nc(C2CCCCC2)cc2cc3c(cc12)OCO3	6.51 µM (active)	–
COc1ccc(C(C#N)N2N=C(c3ccccc3)CC2c2ccccc2)cc1OC (stereo not drawn)	inactive	–
